The record followed here is PubChem BioAssay (NCI).

The panel holds about 79,000 compounds, 15% with a hit somewhere; the sample as a whole holds those more often. Active and inactive are the calls of the source. Rule as the data show it: active = growth inhibition above about 70%; inactive = the rest.

This assay is described as follows: NCI Yeast Anticancer Drug Screen. Data for the mlh1 rad18 strain (AID 175). Particulars: S. cerevisiae mlh1 rad18 strain growth inhibition; at 50.0 µM; hits give high values. In short, it runs like this:
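Genetically defined yeast (DNA repair-deficient) exposed to compounds; growth inhibition determined relative to vehicle.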
As to `Cc1cccc(NC(=O)CCc2ccc(Cl)cc2)n1`, the growth inhibition is -2.8% (inactive). The figure for `O=C(NNc1nc(-c2ccccc2)cs1)C(F)(F)F` is 91.2% (active); for `COc1ccc(C(=O)C(c2ccc(OC)cc2)C2(O)C(=O)Nc3c(Cl)cc(Cl)cc32)cc1` (centres undefined) it is 90.7% (active); for `CC(=O)NNc1nc(C)c(C(=O)NNC(=O)C(=O)Nc2ccc(Cl)c([N+](=O)[O-])c2)s1` it is 50.4% (inactive). The figure for `COc1ccc(Cc2cncc3c(O)c(OC)ccc23)cc1O` is 89.5% (active); for `Nc1ccccc1N=Nc1c(S(=O)(=O)O)cc2cc(S(=O)(=O)O)cc(O)c2c1O` it is -33.9% (inactive); for `CCN(CC)c1c(C(=O)/C=C/c2ccc(OC)cc2)c(-c2ccccc2)nn(C)c1=O` it is 70.2% (active).

As for `O=C(O)/C=C/c1ccc(Cl)c(Cl)c1`, the growth inhibition is 92.9% (active).

`CCC12C=CCN3CC[C@@]4(c5cc([C@@]6(C(=O)OC)C[C@@H]7CN(CCc8c6[nH]c6ccccc86)C[C@](O)(CC)C7)c(OC)cc5N(C)[C@H]4[C@@](O)(C(=O)OC)[C@@H]1OC(=O)CCCCCCCCCCCN1C(=O)C=CC1=O)[C@H]32` (some centres undefined): the growth inhibition is 91.5% (active). Regarding `Cc1cc(C)c(Cc2cc(C(C)(C)C)cc(C)c2O)cc1Cc1cc(C(C)(C)C)cc(C)c1O`, the growth inhibition is 71% (active).

In the case of `COC(=O)C(=O)/C=C(/O)c1ccc(OC)cc1`, the growth inhibition is -26.5% (inactive).

Turning to `Oc1ccc2c(c1)OCC1c3ccccc3OC21` (centres undefined), the growth inhibition is 76.7% (active). The result for `Cc1cc(N2C(=O)CCSC2=S)c([N+](=O)[O-])cc1C` reads 99.4% (active). The figure for `CCCCCCC(C)S(=O)(=O)c1ccc(C)cc1` (centres undefined) is 51.2% (inactive); for `S=c1sc2c(s1)SCCOCCOCCOCCS2` it is 23.4% (inactive); for `N#Cc1cn(-c2c3ccccc3nc3ccccc23)c(=O)[nH]c1=O` it is 76.2% (active). The figure for `O=C1C=C(c2ccccc2)O/C1=C\C(=O)c1ccc(Cl)cc1` is 84.5% (active). For `O=c1[nH]c2cc(Cl)ccc2nc1/C=C(\O)c1ccc(N2CCN(c3ccc(/C(O)=C/c4nc5ccc(Cl)cc5[nH]c4=O)cc3)CC2)cc1`, the growth inhibition is 94.2% (active).

Take `O=C1Oc2ccccc2C(=O)/C1=C/N1C(=O)/C(=C/c2ccccc2)NC1=S`: the growth inhibition was 54% (inactive). As to `CN(C)/C=C(\C(=O)c1ccccc1)n1nc(-c2ccccc2)cc1-c1ccccc1`, the growth inhibition is 81.3% (active). Turning to `O=C1C(=O)c2ccccc2C(O)=C1Sc1ccccc1`, the growth inhibition is 95.5% (active). The result for `O=C(c1c(F)c(F)c(F)c(F)c1F)n1c(=S)n(C(=O)c2c(F)c(F)c(F)c(F)c2F)c2ccccc21` reads 86.1% (active); that for `CCCCNCCC1(c2ccccc2)C(=O)Oc2ccccc21` (centres undefined), 53% (inactive); that for `COc1cc(/C=C/c2cc[n+](C)cc2)ccc1O`, -8.35% (inactive). The result for `c1ccc(-c2ccc(-c3ccc(C4=NCCN4)cc3)o2)cc1` reads 97.5% (active).

As to `CCCCCCCCCCCCCCNC(=O)C[N+](C)(C)Cc1ccccc1`, the growth inhibition is 99.6% (active). As to `NC(CSSCC(N)C(=O)Nc1ccc2ccccc2c1)C(=O)Nc1ccc2ccccc2c1` (centres undefined), the growth inhibition was 88% (active). The figure for `O=C(OCc1ccccc1)C(O)c1ccccc1` (centres undefined) is 16.2% (inactive); for `CC(=O)CC1(O)C(=O)Nc2ccc(Br)cc21` (centres undefined) it is 5.25% (inactive). For `S=C(S)NCCN1CCNCC1`, the growth inhibition is -10.3% (inactive). The result for `CCCCCCCC(=O)N1CCCCC1CC` (centres undefined) reads 24.2% (inactive); that for `O=C1CCCC1C(=O)OC1CCCC1` (centres undefined), -11.4% (inactive). The result for `CCN1CCC(O)(/C=C/c2cccc(C)c2)C(C(=O)/C=C/c2cccc(C)c2)C1` (centres undefined) reads 92.7% (active); that for `O=C(SCCCc1ccccc1)c1cc([N+](=O)[O-])cc([N+](=O)[O-])c1`, 76.6% (active). The result for `O=C1C(=O)C2CC3(CC1N2Cc1ccccc1)OCCO3` reads 95.5% (active); that for `CNc1cc(SC)nc(N)n1`, 95% (active); that for `Clc1ccc(Cl)c(SCCCN2CCNCC2)c1`, 74.4% (active).

Turning to `CC(C)C(Cl)CC/C(CBr)=C(\Cl)CCl` (centres undefined), the growth inhibition was 18.9% (inactive). With `O=C(O)CNc1ccc2c(c1)Cc1cc(Br)ccc1-2`, the growth inhibition was 97.7% (active).
